# From PubChem BioAssay
# Compounds with a hit are over-represented: about 11% of the library has one in this group of screens.
# MCF10A rerep = induces DNA re-replication in MCF 10a normal breast cells; Potency, µM (series often up to 46.1 µM), without a hit: at the highest dose activity, positive = re-replication, usual class: activators; 350,000 compounds, 2.9% hits; MCF 10A DNA re-replication, Hoechst nuclear intensity, 48 h; also: potency is read from the fitted curve at half-maximal effect; % of control where 0% means no effect; nearly all actives have a fitted effect of over 50% in size
# RORg inh = inhibitors of mouse ROR gamma transcriptional activity; P51450; Drosophila S2 Gal4-RORgamma UAS-luciferase reporter, 20 h; Potency, µM (titrated, usually from 53.6 µM), for the others: at the highest dose activity change, negative = inhibition, most hits filed as inhibitors; 310,000 compounds, 5.4% hits; AID 2551; also: potency is read from the fitted curve at half-maximal effect; % is scaled to controls: 0 for no effect and ±100 for the full control effect; nearly all actives have a fitted effect of over 60% in size
# Target sequence (P51450 whole entry, looked up, the tested form may be a part): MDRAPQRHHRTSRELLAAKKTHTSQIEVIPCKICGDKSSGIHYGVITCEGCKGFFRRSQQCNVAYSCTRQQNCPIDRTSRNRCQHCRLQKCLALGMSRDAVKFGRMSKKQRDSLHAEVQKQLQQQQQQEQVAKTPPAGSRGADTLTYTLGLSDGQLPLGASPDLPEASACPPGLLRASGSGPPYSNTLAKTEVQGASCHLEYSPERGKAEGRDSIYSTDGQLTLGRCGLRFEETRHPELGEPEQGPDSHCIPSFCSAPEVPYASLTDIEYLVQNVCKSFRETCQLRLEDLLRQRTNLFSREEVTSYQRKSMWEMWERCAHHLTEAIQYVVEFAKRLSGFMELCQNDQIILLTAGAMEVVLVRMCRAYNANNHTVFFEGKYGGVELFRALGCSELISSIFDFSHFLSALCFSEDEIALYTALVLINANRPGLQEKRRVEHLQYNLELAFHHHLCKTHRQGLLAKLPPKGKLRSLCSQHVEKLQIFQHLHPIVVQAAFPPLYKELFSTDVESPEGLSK
#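 Stable Schneider cell line, Gal4 DNA-binding domain fused to ROR gamma, UAS-luciferase. Cmpd 1 hr RT → CuSO4 700 uM final → 20 hr RT → luciferase reagent 10 min → luminescence.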
# VP16 counter = counter-screen for ROR gamma inhibitors: Gal4-VP16 reporter | Drosophila S2 Gal4-VP16 UAS-luciferase, luminescence, 20 h | Potency, µM (series often up to 53.6 µM), for inactives: top-dose activity, negative = inhibition, actives largely listed as inhibitors | 310,000 compounds, 3.5% hits;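 also: Gal4-VP16 expression switched on by copper sulfate through the metallothionein promoter; potency is read from the fitted curve at half-maximal effect; % is scaled to controls: 0 for no effect and ±100 for the full control effect; nearly all actives have a fitted effect of over 50% in size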
# SW480 rereplic = induces DNA re-replication in SW480 colon adenocarcinoma cells. SW480 DNA re-replication, Hoechst DNA content imaging, 48 h. Potency, µM (highest dose often 46.1 µM), for inactives: at the top dose re-replication activation, actives largely listed as activators. 340,000 compounds, 1.8% hits; also: potency is read from the fitted curve at half-maximal effect; % of control where 0% means no effect; nearly all actives have a fitted effect of over 55% in size
#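 Readout is total intensity of Hoechst-stained nuclei, excited at 405 nm and collected at 500-530 nm. Compound treatment lasted 48 hr at 37 C in 5% CO2 before staining.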
# IL1B secr inh = blocks inflammasome-driven IL-1 beta release | THP-1 LPS/ATP IL-1B secretion, AlphaLISA, 16 h; hits give low values | activity change, % at 57.5 µM | 360,000 compounds, 4.7% hits; in the data active = activity change below about -50%; inconclusive = mostly about -30% to -49%; also: % is scaled to controls: 0 for no effect and ±100 for the full control effect
#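 Secreted IL-1B measured by AlphaLISA bead assay after 16 h compound exposure of THP-1 cells; compounds (final up to 57.5 uM) added 1 h before LPS (250 ng/mL) and ATP (1.25 mM) stimulation; lower signal means less secretion.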
# Active calls of the source: *; ? = inconclusive; nt = not tested or not shown; [ ] = dose if it differs, or a comment. Unless noted, calls follow the shape of the dose curve; as a rule, active = well fitted curve in the direction sought with a large enough effect; inconclusive = small, poorly fitted or top-dose-only effect, or another doubt; inactive = no such curve, though single readings can be large; an effect the other way counts as inactive or inconclusive.
SMILES,MCF10A rerep,RORg inh,VP16 counter,SW480 rereplic,IL1B secr inh
CCc1nnc(NC(=O)CSc2nnc(-c3ccccc3O)o2)s1,17%,0.11µM*,1.1µM*,-2%,56
COc1ccc(Br)cc1CN1CCCCCCC1,-7%,-23%,-6%,-3%,-3
O=C(/C=C/[C@H]1O[C@@H](n2ccc(=O)[nH]c2=O)[C@H](O)[C@@H]1O)NCCc1c[nH]c2ccccc12,nt,nt,nt,nt,6
NS(=O)(=O)c1ccc(CCn2c(=S)[nH]c3ccccc3c2=O)cc1,?,?,2%,?,12
CC(=O)N1CCN(CCS(=O)(=O)c2cc(Cl)ccc2Cl)CC1,15µM*,nt,nt,?,-65*
COc1cccc(NC(=O)NC2CCN(CC(=O)Nc3ccccc3[N+](=O)[O-])CC2)c1,?,?,-8%,-3%,-20
Cc1ccsc1C(=O)NCCc1nnc2ccccn12,?,22%,-8%,?,-2
O=C(NC1CCCCC1)c1sc(N2CCOCC2)nc1-c1ccccc1,5.8µM*,23%,2%,0%,17
Cc1ccccc1S(=O)(=O)N1C[C@H]2CON(C)[C@H]2C[C@H]1c1cccc(-c2ccc(C#N)cc2)c1,-3%,nt,nt,4.1µM*,-11
CN1/C(=C/C(=S)NC(=O)C2(C)CC2(Cl)Cl)C(C)(C)c2ccccc21 (stereo unspecified),9%,4.5µM*,?,13%,-13
COc1ccccc1C(=O)N/C(=C\c1cn(S(=O)(=O)N(C)C)c2ccccc12)C(=O)N1CCCC1,17%,0%,0%,-2%,-5
Cc1nnc(NC(=O)c2ccc3ccccc3c2)o1,17%,0.11µM*,0.32µM*,?,-57*
C=CCNC(=S)Nc1ccc(Cl)cc1F,-8%,14µM*,-10%,0%,-13
Cc1cnc(C(=O)Nc2nccs2)cn1,-3%,3.5µM*,11µM*,0%,5
Cc1cccc(C(=O)NC(=S)Nc2ccc(S(=O)(=O)N3CCCCC3)cc2)c1,19%,14µM*,10µM*,9%,-1
CCOC(=O)c1c(C)[nH]c(C)c1S(=O)(=O)NC(CC)CN1CCOCC1 (stereo unspecified),5%,-8%,0%,?,-29
COc1ccc(C2=NN(C(=O)COC(=O)c3ccc(NC(=O)CC#N)cc3)C(c3ccco3)C2)cc1 (stereo unspecified),?,nt,nt,8%,-3
CCc1c(N)nc(N)nc1Nc1ccccc1C,15%,nt,nt,?,-18
COc1cc(/C=C2\CCCc3c2nc2ccccc2c3C(=O)O)cc(OC)c1O,-2%,-5%,-9%,26µM*,15
Cc1noc(C)c1S(=O)(=O)N(C)C[C@H]1Oc2ccc(NS(=O)(=O)c3ccccc3)cc2C(=O)N([C@H](C)CO)C[C@@H]1C,0%,nt,nt,4%[9.22 µM],-9
Cc1cccc(C(=O)OCC(=O)NCCNC(=O)COC(=O)c2cccc(C)c2C)c1C,14%,13µM*,?,-6%,6
CCOc1ccc(OCCC(=O)OCC(=O)NCc2ccc(Cl)cc2)cc1,0%,nt,nt,4%,4
CC(C)C[C@H](NC(=O)OC(C)(C)C)c1nnc(SCc2ccccc2)o1,430%[0.0737 µM],13%,14%,2.6µM*,-19
CCCOc1c(OC)cccc1C1CC(=O)Nc2cc3c(cc21)OCO3 (stereo unspecified),5.8µM*,37%,-6%,16µM*,2
O=C(NCCOc1ccccc1Cl)C(=O)c1c[nH]c2ccccc12,?,37%,3%,-5%,-20
CC1(C(=O)NS(=O)(=O)c2ccccc2Cl)CCN1C(=O)Cc1cc(F)ccc1F (stereo unspecified),nt,nt,nt,nt,23
COc1ccc(N/C(N)=N/c2nc(C)cc(C)n2)c(OC)c1,?,1%,2%,?,-76*
Cc1ccc(C(=O)CCS(=O)(=O)c2ccc(Cl)cc2)cc1,3.3µM*,16µM*,?,9.2µM*,0
O=C1C=C(N2CCCCC2)C2(CCCCC2)O1,1%,-10%,11%,-4%,6
F[B-](F)(F)c1cncc2ccccc12,6%,nt,nt,?,-1
